Results: PubChem BioAssay (Tox21)
Inconclusive results are not listed. Where a call stands in place of a potency, no number is given. The source holds several records for some structures; these can differ, active in one and inactive in another. The source made the active and inactive calls. Unless noted, calls follow the shape of the full dose curve.

Columns and labels:
[1] = Nuclear factor erythroid 2-related factor 2/antioxidant responsive element (Nrf2/ARE) small molecule agonists: qHTS cell viability counter screen in human keratinocytes (AID 1919968; active = well fitted curve in the direction sought with a large enough effect in the repeat runs; an effect the other way counts as inactive or inconclusive; also: nearly all actives have a fitted effect of over 55% in size)
Procedure, shortened: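 KeratinoSens HaCaT cells, 1,500/well, preincubated 5 h, then exposed to compounds in DMSO for 23 h at 37 C/5% CO2. Viability read as CellTiter-Fluor fluorescence after 1 h, in the same wells as the ARE-luciferase read.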

[2] = Nuclear factor erythroid 2-related factor 2/antioxidant responsive element (Nrf2/ARE) small molecule agonists: luciferase reporter gene qHTS assay in human keratinocytes (AID 1919969); also: nearly all actives have a fitted effect of over 35% in size; also: potency is read from the fitted curve at half-maximal effect
[3] = biological target: KiSS-1 receptor (Homo sapiens) (UniProt Q969F8); test: Human kisspeptin (KISS1R) small molecule agonists, calcium flux assay in KISS1R-HEK293 cells (AID 1920064; active = well fitted curve in the direction sought with a large enough effect in the repeat runs; an effect the other way counts as inactive or inconclusive)
Procedure, shortened: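 HEK293 cells stably expressing human KISS1R were loaded with calcium dye for 1 h at 37 C, then given compound; fluorescence (Ex/Em 480/540) was read kinetically for 3 min. Fifteen concentrations, triplicate.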

[4] = G protein-coupled receptor (GPCR) small molecule agonists, calcium flux assay: HEK293 wild type cell line counter screen (AID 1920065)
Procedure, shortened: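 Wild-type HEK293 cells plated 18 h, loaded with calcium dye 1 h at 37 C, then compounds added in agonist mode (ATP as positive control). Kinetic fluorescence Ex/Em 480/540 recorded 3 min at 1 sec intervals; 15 concentrations, triplicate.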

[5] = p53 small molecule agonists, cell-based qHTS assay with human liver microsomes (AID 1963577);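 also: p53 response element beta-lactamase reporter cells with liver microsomes plus NADPH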
Procedure, shortened: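 With metabolic activation: human liver microsomes (0.5 mg/mL final) plus NADPH (0.5 mg/mL final) added alongside compounds to p53RE-bla cells; 16 h 37 C exposure; beta-lactamase read by LiveBLAzer fluorescence.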

[6] = p53 small molecule agonists, cell-based qHTS assay with rat liver microsomes (AID 1963578)
Procedure, shortened: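 Metabolic activation by rat liver microsomes and NADPH, each 0.5 mg/mL final, added right after compounds to p53RE-bla reporter cells (4,000/well, plated 5 h earlier). 16 h at 37 C, then LiveBLAzer substrate for 2 h at room temperature in the dark; fluorescence read-out.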

[7] = p53 small molecule agonists, cell-based qHTS assay with human liver microsomes: qHTS cell viability counter screen (AID 1963579); also: nearly all actives have a fitted effect of over 45% in size; also: potency is read from the fitted curve at half-maximal effect
Procedure, shortened: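 Metabolic activation used human liver microsomes and NADPH, both 0.5 mg/mL final, over 16 hours at 37 C on p53RE-bla cells (4,000/well). Cytotoxicity measured by CellTiter-Glo luminescence, 30 min at room temperature.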

[8] = p53 small molecule agonists, cell-based qHTS assay with rat liver microsomes: qHTS cell viability counter screen (AID 1963580); also: nearly all actives have a fitted effect of over 45% in size; also: potency is read from the fitted curve at half-maximal effect
Procedure, shortened: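 HCT-116 p53RE-bla, 4,000 cells/well, 5 h pre-incubation; cpd + rat liver microsomes 0.5 mg/mL + NADPH 0.5 mg/mL (final); 16 h, 37 C; CellTiter-Glo, 30 min RT; luminescence.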

[9] = p53 small molecule agonists, cell-based qHTS assay: qHTS cell viability counter screen (AID 1963581); also: nearly all actives have a fitted effect of over 45% in size
Procedure, shortened: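 p53RE-bla HCT-116 cells, compounds added 5 h after plating and incubated 16 h at 37 C. Cytotoxicity measured in the same wells as intracellular ATP by CellTiter-Glo luminescence after 30 min at room temperature.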

[10] = p53 small molecule agonists, cell-based qHTS assay (AID 1963582; active = well fitted activation curve with a large enough effect in the signal ratio in the repeat runs, not every such curve was filed as active; the % refers to the signal ratio)
Procedure, shortened: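 p53RE-bla reporter cells, compounds added in DMSO after 5 h plating, incubated 16 h at 37 C. Beta-lactamase read via 2 h room-temperature LiveBLAzer B/G FRET substrate, fluorescence intensity.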

[11] = biological target: 5-hydroxytryptamine receptor 2A (Homo sapiens) (UniProt P28223); test: 5-hydroxytryptamine receptor 2A (HTR2A) small molecule antagonists, cell-based qHTS assay (AID 1963586); also: nearly all actives have a fitted effect of over 45% in size
Procedure, shortened: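 Antagonist-mode intracellular calcium assay: DOI (4 nM) added after 5 min compound pre-incubation at room temperature to dye-loaded HTR2A-CHO cells. Fluorescence followed for 3 min, sampled every second.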

[12] = biological target: Muscarinic acetylcholine receptor M1 (Homo sapiens) (UniProt P11229); test: Cholinergic receptor muscarinic 1 (CHRM1) small molecule antagonists, cell-based qHTS assay (AID 1963588); also: nearly all actives have a fitted effect of over 40% in size
Procedure, shortened: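 CHRM1-CHO calcium-flux assay, antagonist mode. Cells were seeded 18 h, dye-loaded 1 h at 37 C and given compound for 5 min at RT, then acetylcholine was added at 50nM. FDSS fluorescence was read 3 min; 15 concentrations, three runs.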

[13] = biological target: Muscarinic acetylcholine receptor M1 (Homo sapiens) (UniProt P11229); test: Cholinergic receptor muscarinic 1 (CHRM1) small molecule agonists, cell-based qHTS assay (AID 1963589); also: nearly all actives have a fitted effect of over 35% in size
Procedure, shortened: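 CHO cells stably expressing human CHRM1 were loaded with calcium dye for 1 h at 37 C, then compound was added in agonist mode. Intracellular calcium fluorescence was followed kinetically at 1 s intervals. Fifteen concentrations were tested in three independent runs.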

[14] = cAMP Responsive Elements (CRE) small molecule agonists, cell-based qHTS assay (AID 1963590)
Procedure, shortened: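 CRE-bla HEK 293T cells, 2,000/well in DMEM with 10% dialyzed FBS and 25 mM HEPES, pre-incubated 18 h at 37 C, then exposed to compound 3 h at 37 C. Beta-lactamase reporter read with LiveBLAzer B/G FRET substrate after 2 h at room temperature.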

[15] = cAMP Responsive Elements (CRE) small molecule antagonists, cell-based qHTS assay (AID 1963591; active = well fitted inhibition curve with a large enough effect in the signal ratio in the repeat runs, not every such curve was filed as active; the % refers to the signal ratio)
Procedure, shortened: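 CRE-bla HEK293T cells plated 18 h, then given compound plus NKH477 at 0.25 uM final for 3 h at 37C. Beta-lactamase reporter read with LiveBLAzer B/G FRET substrate after 2 h at room temperature.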

[16] = biological target: Beta-2 adrenergic receptor (Homo sapiens) (UniProt P07550); test: Adrenergic beta2 receptor (ADRB2) small molecule antagonists, cell-based qHTS assay (AID 1963592); also: series mostly up to about 92 µM; nearly all actives have a fitted effect of over 50% in size
Procedure, shortened: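 Cells (CHO, stable ADRB2 overexpression) incubated 18-20hr at 37C; compounds added from DMSO; agonist mix (1nM isoproterenol, 100uM IBMX, 25uM Ro-20-1724) added; 0.5hr RT; d2-cAMP and anti-cAMP-cryptate added; 1hr RT; 665/615 nm read.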

[17] = biological target: Beta-2 adrenergic receptor (Homo sapiens) (UniProt P07550); test: Adrenergic beta2 receptor (ADRB2) small molecule agonists, cell-based qHTS assay (AID 1963593);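 also: CHO cells stably overexpressing human ADRB2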
Procedure, shortened: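 CHO cells stably over-expressing ADRB2 were plated overnight at 37C, then dosed with compounds plus a stimulation mix containing 100uM IBMX and 25uM Ro-20-1724 for 0.5hr at room temperature. cAMP was measured by HTRF competition, 1hr.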

[18] = biological target: D(2) dopamine receptor (Homo sapiens) (UniProt P14416); test: Dopamine D2 receptor (DRD2) small molecule agonists, cell-based qHTS assay (AID 1963594); also: nearly all actives have a fitted effect of over 35% in size
Procedure, shortened: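 cAMP accumulation in DRD2-HEK293 cells measured by HTRF after 1 h detection; compounds added 10 min before NKH477 (200nM […]) forskolin-analogue stimulation, 30 min at room temperature, with Ro20-1724 present at 0.1 mM final.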

[19] = biological target: D(2) dopamine receptor (Homo sapiens) (UniProt P14416); test: Dopamine D2 receptor (DRD2) small molecule antagonists, cell-based qHTS assay (AID 1963595; active = well fitted inhibition curve with a large enough effect in the signal ratio in the repeat runs, with a control signal flat; the % refers to the signal ratio)
Procedure, shortened: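 Antagonist mode in DRD2-HEK293 cells: after compound addition with 0.1 mM Ro20-1724, cells received quinpirole (12 nM) and NKH477 (200 nM) for 30 min at room temperature; HTRF cAMP read after 1 h detection.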

[20] = biological target: 5-hydroxytryptamine receptor 2A (Homo sapiens) (UniProt P28223); test: 5-hydroxytryptamine receptor 2A (HTR2A) small molecule agonists, cell-based qHTS assay (AID 1963587); also: nearly all actives have a fitted effect of over 30% in size
Procedure, shortened: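 Kinetic calcium-flux fluorescence (2 min, 1 sec intervals) after compound addition in agonist mode. HTR2A-CHO cells were cultured 18 h, then dye-loaded 1 h at 37 C.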

Sequence of KiSS-1 receptor (Homo sapiens) (Q969F8 whole entry, looked up): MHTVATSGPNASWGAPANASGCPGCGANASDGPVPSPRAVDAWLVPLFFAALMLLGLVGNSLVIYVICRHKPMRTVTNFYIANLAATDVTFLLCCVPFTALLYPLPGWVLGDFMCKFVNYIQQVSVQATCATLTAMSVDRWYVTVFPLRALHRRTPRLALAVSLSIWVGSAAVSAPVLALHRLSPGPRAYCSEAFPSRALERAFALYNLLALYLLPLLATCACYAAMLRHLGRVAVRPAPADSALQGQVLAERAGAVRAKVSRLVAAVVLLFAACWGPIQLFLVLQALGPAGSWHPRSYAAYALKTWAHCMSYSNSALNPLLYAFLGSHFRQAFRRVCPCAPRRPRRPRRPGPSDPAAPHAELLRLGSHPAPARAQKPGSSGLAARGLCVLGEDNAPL
Sequence of Muscarinic acetylcholine receptor M1 (Homo sapiens) (P11229 whole entry, looked up): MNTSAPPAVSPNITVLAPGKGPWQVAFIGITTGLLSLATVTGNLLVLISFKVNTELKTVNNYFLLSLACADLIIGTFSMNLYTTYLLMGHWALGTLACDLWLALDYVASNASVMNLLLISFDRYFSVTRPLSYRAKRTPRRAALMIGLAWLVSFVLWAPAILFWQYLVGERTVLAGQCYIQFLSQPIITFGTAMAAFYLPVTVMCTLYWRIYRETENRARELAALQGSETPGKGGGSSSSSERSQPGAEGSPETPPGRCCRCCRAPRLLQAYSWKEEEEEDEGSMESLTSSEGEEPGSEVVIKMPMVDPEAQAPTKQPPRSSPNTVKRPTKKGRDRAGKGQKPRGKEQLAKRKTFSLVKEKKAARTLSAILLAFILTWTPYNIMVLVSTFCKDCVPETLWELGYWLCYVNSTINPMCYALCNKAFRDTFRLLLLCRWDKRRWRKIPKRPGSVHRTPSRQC
Sequence of Beta-2 adrenergic receptor (Homo sapiens) (P07550 whole entry, looked up): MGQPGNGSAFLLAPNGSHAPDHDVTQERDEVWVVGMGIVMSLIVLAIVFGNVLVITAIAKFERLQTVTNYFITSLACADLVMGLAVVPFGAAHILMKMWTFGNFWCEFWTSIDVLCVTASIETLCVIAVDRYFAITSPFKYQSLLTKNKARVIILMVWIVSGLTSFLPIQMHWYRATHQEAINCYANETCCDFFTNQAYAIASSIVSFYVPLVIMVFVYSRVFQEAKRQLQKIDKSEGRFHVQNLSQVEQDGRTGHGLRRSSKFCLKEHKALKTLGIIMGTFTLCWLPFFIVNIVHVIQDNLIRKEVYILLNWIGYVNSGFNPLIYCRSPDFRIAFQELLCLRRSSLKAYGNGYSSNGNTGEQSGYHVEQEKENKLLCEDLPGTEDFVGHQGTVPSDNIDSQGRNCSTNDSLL
Sequence of D(2) dopamine receptor (Homo sapiens) (P14416 whole entry, looked up): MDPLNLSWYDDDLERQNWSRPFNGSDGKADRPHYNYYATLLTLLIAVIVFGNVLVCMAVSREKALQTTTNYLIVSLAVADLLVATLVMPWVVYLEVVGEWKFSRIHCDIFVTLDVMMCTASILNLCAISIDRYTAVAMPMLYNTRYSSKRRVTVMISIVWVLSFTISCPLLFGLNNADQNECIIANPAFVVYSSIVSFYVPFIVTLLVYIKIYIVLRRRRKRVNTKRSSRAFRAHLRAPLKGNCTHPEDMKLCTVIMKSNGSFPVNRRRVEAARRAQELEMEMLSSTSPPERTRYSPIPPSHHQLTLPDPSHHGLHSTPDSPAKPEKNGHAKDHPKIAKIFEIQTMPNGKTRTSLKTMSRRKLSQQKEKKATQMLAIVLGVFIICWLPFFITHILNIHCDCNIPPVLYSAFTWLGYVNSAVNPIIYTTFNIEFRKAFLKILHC
Sequence of 5-hydroxytryptamine receptor 2A (Homo sapiens) (P28223 whole entry, looked up): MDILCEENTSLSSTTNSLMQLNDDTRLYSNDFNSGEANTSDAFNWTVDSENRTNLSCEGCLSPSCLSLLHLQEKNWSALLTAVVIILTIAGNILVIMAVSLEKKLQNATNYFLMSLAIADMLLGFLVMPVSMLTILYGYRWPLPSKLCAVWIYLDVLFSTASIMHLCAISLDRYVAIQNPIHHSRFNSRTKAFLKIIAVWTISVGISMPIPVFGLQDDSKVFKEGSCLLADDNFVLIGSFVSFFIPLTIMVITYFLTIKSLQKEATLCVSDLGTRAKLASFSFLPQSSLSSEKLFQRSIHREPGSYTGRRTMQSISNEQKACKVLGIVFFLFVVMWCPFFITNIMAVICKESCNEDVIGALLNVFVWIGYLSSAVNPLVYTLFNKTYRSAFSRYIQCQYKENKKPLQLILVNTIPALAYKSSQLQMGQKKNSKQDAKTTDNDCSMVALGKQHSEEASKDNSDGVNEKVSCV

| Structure (SMILES) | Potency [1] | Potency [2] | Potency [3] | Potency [4] | Potency [5] | Potency [6] | Potency [7] | Potency [8] | Potency [9] | Potency [10] | Potency [11] | Potency [12] | Potency [13] | Potency [14] | Potency [15] | Potency [16] | Potency [17] | Potency [18] | Potency [19] | Potency [20] |
| --- | --- | --- | --- | --- | --- | --- | --- | --- | --- | --- | --- | --- | --- | --- | --- | --- | --- | --- | --- | --- |
| CC1CCc2nccnc21 (stereo unspecified) | inactive | inactive | inactive | inactive | inactive | inactive | inactive | inactive | inactive | inactive | inactive | inactive | inactive | inactive | inactive | inactive | inactive | inactive | inactive | – |
| C1CCCNCCC1 | inactive | inactive | – | – | inactive | inactive | inactive | inactive | – | inactive | – | inactive | inactive | inactive | inactive | inactive | – | – | inactive | inactive |
| Cc1cnccn1 | inactive | inactive | inactive | inactive | inactive | inactive | inactive | inactive | inactive | inactive | inactive | inactive | inactive | inactive | inactive | inactive | – | inactive | inactive | inactive |
| CC(CN1c2ccccc2Sc2ccccc21)N(C)C (stereo unspecified) | inactive | inactive | inactive | inactive | inactive | inactive | inactive | inactive | – | inactive | – | – | – | inactive | inactive | inactive | – | inactive | inactive | – |
| C[C@]12CC[C@H]3[C@@H](CCC4=CC(=O)CC[C@@]43C)[C@@H]1CC[C@@H]2C(=O)CO | inactive | inactive | inactive | inactive | inactive | inactive | inactive | inactive | inactive | inactive | inactive | inactive | inactive | – | – | inactive | inactive | – | inactive | inactive |
| Cc1ccc(C)cc1 | inactive | inactive | inactive | inactive | inactive | inactive | inactive | inactive | inactive | inactive | inactive | inactive | inactive | inactive | inactive | – | inactive | inactive | inactive | inactive |
| Cc1ccccc1N=O | inactive | inactive | inactive | inactive | inactive | inactive | inactive | inactive | inactive | inactive | inactive | inactive | inactive | inactive | inactive | inactive | – | inactive | inactive | inactive |
| Cc1oncc1C(=O)Nc1ccc(C(F)(F)F)cc1 | inactive | 27.3 µM (active) and inactive | inactive | inactive | inactive | inactive | 20.4 µM (active) and inactive | 20.4 µM (active) | inactive | inactive | – | – | – | – | inactive | inactive | – | inactive | inactive | – |
| CC(=O)OCC1=C(C(=O)O)N2C(=O)[C@@H](NC(=O)Cc3cccs3)[C@H]2SC1 | inactive | inactive | inactive | inactive | inactive | inactive | inactive | inactive | inactive | inactive | inactive | inactive | inactive | inactive | inactive | inactive | inactive | inactive | inactive | inactive |
| Cc1ccccc1OCC(O)CO (stereo unspecified) | inactive | inactive | inactive | inactive | inactive | inactive | inactive | inactive | inactive | inactive | inactive | inactive | inactive | inactive | inactive | inactive | inactive | inactive | inactive | inactive |
| Cc1ccc(O)c([N+](=O)[O-])c1 | inactive | inactive | inactive | inactive | inactive | inactive | inactive | inactive | inactive | inactive | inactive | inactive | inactive | – | inactive | inactive | inactive | inactive | inactive | inactive |
| O=C1Cc2cc(Cl)ccc2N1 | inactive | inactive | inactive | inactive | inactive | inactive | inactive | inactive | inactive | inactive | inactive | inactive | inactive | inactive | inactive | inactive | inactive | inactive | inactive | inactive |
| Nc1cc([N+](=O)[O-])ccc1Cl | inactive | inactive | inactive | inactive | inactive | inactive | inactive | inactive | inactive | inactive | inactive | inactive | inactive | inactive | inactive | inactive | inactive | inactive | inactive | inactive |
| CC1(C)[C@H](C(=O)OCc2cccc(Oc3ccccc3)c2)[C@@H]1C=C(Cl)Cl | inactive | inactive | inactive | inactive | inactive | inactive | inactive | inactive | inactive | inactive | inactive | – | – | inactive | inactive | inactive | – | inactive | inactive | inactive |
